Some structures have more than one record in an assay (separate samples or runs), and their calls can disagree. Activity calls are given as the source filed them. The calls were made as follows: active = hit-call score of the fitted dose curve at least 0.9, where 1 is the maximum; inactive = score below 0.9.
Experiments:
[1] = ATG_ISRE_CIS: Attagene CIS-FACTORIAL HepG2 Assay for human Interferon Regulatory Factor 1 (IRF1) binding to an Interferon-Stimulated Response Element (ISRE) (AID 2282948); conditions: HepG2 ISRE cis-reporter (Attagene), mRNA transcription readout; actives raise or lower the signal
How it was run: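 Endogenous transcription factor activity read as reporter transcript abundance via RT-PCR and capillary electrophoresis. HepG2 cells transiently transfected, 24 h chemical exposure. Gain or loss fitted against DMSO baseline.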

[2] = ATG_M_32_CIS: Attagene CIS-FACTORIAL HepG2 Assay for M32 Transcription Factor (Internal Marker) (AID 2282949); conditions: HepG2 Attagene cis-factorial M32 reporter, mRNA; actives raise or lower the signal;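 also: background control marker of the multiplexed CIS panel rather than a real target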
How it was run: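 Using DMSO as baseline, bidirectional curve fits were applied to reporter mRNA signals. These came from transiently transfected HepG2 cells exposed for 24 h, with RNA analysed by RT-PCR, FAM primer extension, HpaI digestion and CE.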

[3] = ATG_M_06_CIS: Attagene CIS-FACTORIAL HepG2 Assay for M06 Transcription Factor (Internal Marker) (AID 2282950); conditions: HepG2 Attagene CIS-FACTORIAL M06 internal marker reporter; actives raise or lower the signal
How it was run: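 One of many multiplexed endpoints: HepG2 reporter mRNA after 24 h dosing, detected by RT-PCR and capillary electrophoresis fluorescence; gain or loss of signal analysed against DMSO.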

[4] = target: Hepatocyte nuclear factor 6 (Homo sapiens) (UniProt Q9UBC0); assay: ATG_HNF6_CIS: Attagene CIS-FACTORIAL HepG2 Assay for human Hepatocyte Nuclear Factor 6 (HNF6) (AID 2282952); conditions: HepG2 Attagene cis-factorial HNF6 reporter transcription; actives raise or lower the signal
Sequence of Hepatocyte nuclear factor 6 (Homo sapiens) (Q9UBC0 whole entry, looked up, the tested form may be a part): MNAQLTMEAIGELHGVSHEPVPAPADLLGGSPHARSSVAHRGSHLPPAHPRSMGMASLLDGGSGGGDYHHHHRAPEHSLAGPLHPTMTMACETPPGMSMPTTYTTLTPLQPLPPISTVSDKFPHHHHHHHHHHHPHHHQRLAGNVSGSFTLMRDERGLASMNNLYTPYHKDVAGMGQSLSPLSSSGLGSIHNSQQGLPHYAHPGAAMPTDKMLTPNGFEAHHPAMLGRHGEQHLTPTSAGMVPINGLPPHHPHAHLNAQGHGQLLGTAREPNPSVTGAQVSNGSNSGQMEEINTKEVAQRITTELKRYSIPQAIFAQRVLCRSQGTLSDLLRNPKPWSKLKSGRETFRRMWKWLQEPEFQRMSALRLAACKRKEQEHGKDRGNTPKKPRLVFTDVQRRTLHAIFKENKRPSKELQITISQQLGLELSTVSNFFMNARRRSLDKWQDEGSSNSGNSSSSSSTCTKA
How it was run: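 Using cis-element reporters in HepG2 liver cells, the assay tracks endogenous factor-driven transcription 24 h post-dosing. Signal comes from 6-FAM-labelled, HpaI-digested RT-PCR fragments, with gain or loss scored against DMSO.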

[5] = target: Heat shock factor protein 1 (Homo sapiens) (UniProt Q00613); assay: ATG_HSE_CIS: Attagene CIS-FACTORIAL HepG2 Assay for human Heat Shock Transcription Factor 1 (HSE) (AID 2282953); conditions: HepG2 HSE cis-reporter, Attagene RNA transcription; actives raise or lower the signal
Sequence of Heat shock factor protein 1 (Homo sapiens) (Q00613 whole entry, looked up): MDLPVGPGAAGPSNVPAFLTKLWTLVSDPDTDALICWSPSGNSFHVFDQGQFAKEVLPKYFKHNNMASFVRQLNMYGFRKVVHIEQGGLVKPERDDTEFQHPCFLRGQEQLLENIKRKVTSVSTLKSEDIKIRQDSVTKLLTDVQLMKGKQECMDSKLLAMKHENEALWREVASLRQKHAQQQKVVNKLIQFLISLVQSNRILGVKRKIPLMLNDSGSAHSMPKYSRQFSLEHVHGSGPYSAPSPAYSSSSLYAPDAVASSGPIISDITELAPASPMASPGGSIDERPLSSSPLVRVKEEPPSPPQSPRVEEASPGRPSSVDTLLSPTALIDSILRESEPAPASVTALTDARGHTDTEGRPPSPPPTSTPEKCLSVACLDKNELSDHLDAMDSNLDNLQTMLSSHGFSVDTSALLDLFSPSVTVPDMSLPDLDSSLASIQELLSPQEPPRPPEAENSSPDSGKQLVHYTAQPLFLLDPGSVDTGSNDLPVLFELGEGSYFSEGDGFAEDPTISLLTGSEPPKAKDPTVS
How it was run: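 Using HepG2 with transfected cis-driven reporter constructs, compound effects on endogenous factor activity are scored as reporter mRNA change at 24 h. Detection: RT-PCR, HpaI digestion, capillary electrophoresis; bidirectional fitting to DMSO.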

[6] = ATG_MRE_CIS: Attagene CIS-FACTORIAL HepG2 Assay for human Metal Responsive Element (MRE) (AID 2282954); conditions: HepG2 MRE cis-reporter transcription, Attagene multiplex; actives raise or lower the signal
How it was run: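 Readout: capillary electrophoresis of 6-FAM-labelled, HpaI-digested RT-PCR reporter products. System: HepG2 cells carrying transient multiplexed cis reporters, dosed 24 h. Analysis: bidirectional fit, DMSO baseline.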

[7] = ATG_PBREM_CIS: Attagene CIS-FACTORIAL HepG2 Assay for human Phenobarbital-responsive Enhancer Module (PBREM) (AID 2282955); conditions: HepG2 PBREM cis-reporter, Attagene multiplexed transcription; actives raise or lower the signal
How it was run: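 Fluorescence of labelled reporter cDNA fragments, resolved by capillary electrophoresis, gives mRNA induction in transfected HepG2 cells treated for 24 h; DMSO serves as negative control and baseline.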

[8] = target: Paired box protein Pax-6 (Homo sapiens) (UniProt P26367); assay: ATG_Pax6_CIS: Attagene CIS-FACTORIAL HepG2 Assay for human Paired Box 6 (PAX6) (AID 2282956); conditions: HepG2 CIS-FACTORIAL PAX6 reporter transcription, RNA readout; actives raise or lower the signal
Sequence of Paired box protein Pax-6 (Homo sapiens) (P26367 whole entry, looked up): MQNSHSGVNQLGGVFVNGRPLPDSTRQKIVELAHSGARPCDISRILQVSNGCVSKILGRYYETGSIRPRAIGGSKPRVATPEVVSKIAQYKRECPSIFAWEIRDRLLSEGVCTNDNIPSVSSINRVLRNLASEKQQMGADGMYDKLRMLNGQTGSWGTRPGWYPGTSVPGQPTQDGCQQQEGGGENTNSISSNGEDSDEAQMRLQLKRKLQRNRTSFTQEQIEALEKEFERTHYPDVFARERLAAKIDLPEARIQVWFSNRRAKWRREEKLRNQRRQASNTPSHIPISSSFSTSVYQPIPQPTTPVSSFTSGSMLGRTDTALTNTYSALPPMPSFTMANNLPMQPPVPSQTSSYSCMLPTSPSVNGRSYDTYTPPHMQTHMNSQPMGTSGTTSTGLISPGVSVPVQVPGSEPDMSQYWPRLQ
How it was run: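 Read-out is reporter transcript level, measured by RT-PCR with fluorescent primer extension and capillary electrophoresis after 24 h dosing of transfected HepG2 cells. Activity in either direction fitted relative to DMSO control.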

[9] = target: Hypoxia-inducible factor 1-alpha (Homo sapiens) (UniProt Q16665); assay: ATG_HIF1a_CIS: Attagene CIS-FACTORIAL HepG2 Assay for human Hypoxia Inducible Factor 1 (HIF1A) (AID 2282951); conditions: HepG2 Attagene cis-factorial HIF1a reporter transcription; actives raise or lower the signal
Sequence of Hypoxia-inducible factor 1-alpha (Homo sapiens) (Q16665 whole entry, looked up): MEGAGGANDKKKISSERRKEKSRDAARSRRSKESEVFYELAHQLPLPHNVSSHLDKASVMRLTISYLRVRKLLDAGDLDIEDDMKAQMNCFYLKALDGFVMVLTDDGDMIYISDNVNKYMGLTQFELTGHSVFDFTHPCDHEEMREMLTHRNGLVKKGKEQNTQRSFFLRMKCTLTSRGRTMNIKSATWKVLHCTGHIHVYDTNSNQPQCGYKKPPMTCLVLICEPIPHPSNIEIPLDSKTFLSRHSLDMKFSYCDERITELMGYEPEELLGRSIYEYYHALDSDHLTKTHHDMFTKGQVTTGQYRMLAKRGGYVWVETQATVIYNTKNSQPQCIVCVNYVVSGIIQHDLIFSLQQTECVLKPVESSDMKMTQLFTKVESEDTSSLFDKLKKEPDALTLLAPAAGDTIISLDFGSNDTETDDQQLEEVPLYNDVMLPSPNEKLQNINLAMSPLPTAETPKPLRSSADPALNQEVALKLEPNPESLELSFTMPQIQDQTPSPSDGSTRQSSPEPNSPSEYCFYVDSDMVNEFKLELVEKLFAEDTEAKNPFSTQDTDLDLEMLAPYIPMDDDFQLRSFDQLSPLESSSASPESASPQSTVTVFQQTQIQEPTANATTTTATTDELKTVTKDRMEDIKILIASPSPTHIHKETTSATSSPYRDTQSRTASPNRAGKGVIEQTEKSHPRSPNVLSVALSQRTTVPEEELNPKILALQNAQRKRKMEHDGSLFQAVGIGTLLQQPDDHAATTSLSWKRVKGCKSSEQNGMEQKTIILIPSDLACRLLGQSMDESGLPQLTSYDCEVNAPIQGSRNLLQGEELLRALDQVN
How it was run: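 Measures endogenous transcription-factor activity through cis-regulated reporter mRNA in HepG2. Cells dosed 24 h; transcripts quantified by RT-PCR with 6-FAM-labelled products separated by capillary electrophoresis; DMSO serves as negative control.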

Measured: AC50

Cc1cc(=O)oc2cc(O)ccc12
active: [7] 42.3 µM
inactive: [1] | [2] | [3] | [4] | [5] | [6] | [7] | [8]

O=C(O)C(=O)O
inactive: all assays above

CCCCCCCCCCCCCCCC(=O)OC
not listed: [4]
inactive: all other assays above

O=S(=O)(O)c1ccccc1
not listed: [6] | [7]
inactive: all other assays above

CC(O)COc1ccccc1 (stereo not drawn)
not listed: [6]
inactive: all other assays above

CCCCC=O
not listed: [7]
inactive: all other assays above

Nc1cc(Cl)c(-c2cc(Cl)c(N)cc2Cl)cc1Cl
active: [5] 18.1 µM | [6] 13.2 µM
inactive: all other assays above

O=S(=O)(c1ccc(OCc2ccccc2)cc1)c1ccccc1O
active: [1] 48.7 µM | [9] 33.4 µM | [5] 44.2 µM | [6] 40.9 µM | [7] 24.1 µM | [8] 33.4 µM
inactive: [2] | [3]

CCCCCCCCCC=CCC1CC(=O)OC1=O (stereo not drawn)
not listed: [5] | [6] | [8]
inactive: all other assays above

O=C1NS(=O)(=O)c2ccccc21
not listed: [5] | [7]
inactive: all other assays above

C=CC(=C)CC/C=C(\C)CCC=C(C)C
not listed: [5]
inactive: all other assays above

CC1=NN(c2ccccc2)C(=O)C1
not listed: [7] | [9]
inactive: all other assays above

Brc1ccc(Oc2ccc(Br)cc2Br)cc1
inactive: all assays above

O=CC(F)(F)C(F)(F)C(F)(F)C(F)F
not listed: [6] | [8]
inactive: all other assays above

FC(F)=C(F)C(F)(F)C(F)(F)C(F)(F)C(F)F
not listed: [5]
inactive: all other assays above

CC(C)[C@@H]1CC[C@@H](C)C[C@H]1O
not listed: [5]
inactive: all other assays above

Cc1cc(Cc2cc(C)cc(C(C)(C)C)c2O)c(O)c(C(C)(C)C)c1
active: [2] 100 µM | [9] 41.4 µM | [4] 176 µM | [7] 151 µM
inactive: [1] | [3] | [6]

— PubChem BioAssay (EPA / NIEHS)
